Measured values: the supplement of paper PMC7530171
Counter-ions that a name gives are not always drawn. ± gives the standard deviation.

Tests used:
[1] = test system: THP-1; experiment: THP-1 cell loss relative to DMSO control; higher = more host cell loss (toxicity); extreme values may be limits of the assay; conditions: 10 µM; 4 days; infection: M. tuberculosis H37Rv
Experimental: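 OICR kinase inhibitor library screened in duplicate at 10 uM against M. tuberculosis-infected THP-1 macrophages, 4 days at 37 C. THP-1 cell loss (cytotoxicity or loss of adherence) was quantified from Hoechst-stained nuclei counts by high-content imaging and normalised to the 1% DMSO control; 100 = complete loss of host cells.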

[2] = test system: THP-1 macrophages infected with Mycobacterium tuberculosis H37Rv; experiment: intracellular M.tb growth inhibition relative to DMSO (0) and 4 uM bedaquiline (100); higher = stronger inhibition of intracellular bacterial growth; conditions: 10 µM; 4 days
Experimental: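 OICR kinase inhibitor library screened in duplicate at 10 uM against THP-1 macrophages (PMA-differentiated) infected with M. tuberculosis H37Rv-pTEC27 (tdTomato RFP), 4 days at 37 C. Rows with complete host cell loss (placeholder inhibition 0, cell loss 100) were removed.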

| SMILES | THP-1 cell loss [1] [%] | intracellular M.tb growth inhibition [2] [%] |
| --- | --- | --- |
| O=C(O)c1ccc(-c2c[nH]c3ncc(-c4ccccc4)cc23)cc1C1CCCC1 | 9.42 ± 6.5 | -23.5 ± 47 |
| COc1cc(Nc2ncc3c(n2)-c2ccc(Cl)cc2C(c2c(F)cccc2OC)=NC3)ccc1C(=O)O | 8.63 ± 10 | -73.6 ± 120 |
| COc1ccc(-c2ccc3c(N4CCOC[C@@H]4C)nc(N4CCOC[C@@H]4C)nc3n2)cc1CO | 40.8 ± 2.5 | -202 ± 240 |
| Cc1cc(Nc2cc(C)c(C#N)c(NC(C)CCCC(C)(C)O)n2)n[nH]1 (configuration not stated) [TC-A 2317 hydrochloride] | 19.1 ± 1 | -257 ± 200 |
| CN1C(=O)C(Cc2c[nH]c3ccccc23)NC1=S (configuration not stated) [Necrostatin-1] | 2.6 ± 3.7 | -8.08 ± 36 |
| COc1ccc(CNC(=O)Nc2ncc([N+](=O)[O-])s2)cc1 | 80.8 ± 27 | 20.1 ± 28 |
| O=C(Nc1ccc(-c2cn[nH]c2)cc1)C1COc2ccccc2O1 (configuration not stated) [Rho Kinase Inhibitor V] | 6.82 ± 9.6 | 27.7 ± 10 |
| COc1cc(N2CCC(N3CCN(C)CC3)CC2)ccc1Nc1ncc(Cl)c(Nc2ccccc2S(=O)(=O)C(C)C)n1 | 26.4 ± 0.6 | -4.08 ± 19 |
| O=c1[nH]ccc2c(S(=O)(=O)N3CCCNCC3)cccc12 [HA 1100 hydrochloride] | 0 | -142 ± 180 |
| CC[C@H](Nc1ncnc2[nH]cnc12)c1nc2cccc(F)c2c(=O)n1-c1ccccc1 | 35.9 ± 6.3 | -236 ± 290 |
| COc1cc2ncn(-c3cc(OCc4ccccc4C(F)(F)F)c(C(N)=O)s3)c2cc1OC | 12.2 ± 11 | 38.7 ± 14 |
| COc1cc2ncnc(Nc3cccc(Cl)c3)c2cc1OC [Tyrphostin AG 1478 mesylate] | 41.5 ± 9.7 | 2.11 ± 14 |
| COCC(=O)NC/C=C/c1ccc2ncnc(Nc3ccc(Oc4ccc(C)nc4)c(C)c3)c2c1 | 25.9 ± 5.7 | 5.71 ± 95 |
| CN1CCN(CCOc2cc(OC3CCOCC3)c3c(Nc4c(Cl)ccc5c4OCO5)ncnc3c2)CC1 | 20.5 ± 7 | 44.4 ± 16 |
| CC(NC(=O)C(C#N)=Cc1ccc(O)c(O)c1)c1ccccc1 (configuration not stated) [Tyrphostin B44] | 3.72 ± 5.3 | -7.66 ± 34 |
| C/C(=N\N=C(N)N)c1ccc(NC(=O)c2cc3cccc([N+](=O)[O-])c3[nH]2)cc1 | 0 | -73 ± 67 |

| SMILES | THP-1 cell loss [1] [%] | intracellular M.tb growth inhibition [2] [%] |
| --- | --- | --- |
| Oc1cccc(-c2nc(N3CCOCC3)c3sccc3n2)c1 [PI3-Kinase a Inhibitor 2] | 62 ± 6.5 | -170 ± 240 |
| NC(=O)c1ccc(N(C(N)=O)c2c(F)cccc2F)nc1-c1ccc(F)cc1F | 10.1 ± 4.9 | -1.77 ± 10 |
| O=C1C(Cl)=C(NCCN2CCOCC2)C(=O)c2ncccc21 | 93.7 ± 8.8 | -3.64 ± 5.1 |
| Cc1cccc(-c2nn(C(=S)Nc3ccccc3)cc2-c2ccnc3ccccc23)n1 | 2.37 ± 3.4 | 17.7 ± 18 |
| C=CC[C@@H]1/C=C(\C)C[C@H](C)C[C@H](OC)[C@H]2O[C@@](O)(C(=O)C(=O)N3CCCC[C@H]3C(=O)O[C@H](/C(C)=C/[C@@H]3CC[C@@H](O)[C@H](OC)C3)[C@H](C)[C@@H](O)CC1=O)[C@H](C)C[C@@H]2OC | 0 | 42 ± 7.7 |
| Cc1ccc(-n2nc(C(C)(C)C)cc2NC(=O)Nc2ccc(OCCN3CCOCC3)c3ccccc23)cc1 | 50 ± 71 | -1.53 ± 2.2 |
| Cn1c(=O)n(-c2ccc(C(C)(C)C#N)cc2)c2c3cc(-c4cnc5ccccc5c4)ccc3ncc21 | 36.6 ± 7.3 | 26.6 ± 26 |
| COc1cc(F)c(F)c(Nc2ccc(I)cc2F)c1NS(=O)(=O)C1(C[C@H](O)CO)CC1 | 84.9 ± 1 | 44.7 ± 27 |
| CS(=O)(=O)c1cccc(CNc2nc(Nc3ccc4c(c3)CCC(=O)N4)ncc2C(F)(F)F)c1 | 56.3 ± 6 | -96.4 ± 26 |
| NC1(c2ccc(-c3nc4ccn5c(=O)[nH]nc5c4cc3-c3ccccc3)cc2)CCC1 | 34.3 ± 6.7 | -62.1 ± 130 |
| CN(C)S(=O)(=O)c1ccc2c(c1)/C(=C/c1cc3c([nH]1)CCCC3)C(=O)N2 | 7.5 ± 1.4 | -51.7 ± 62 |
| CC[C@@H]1/C=C(\C)C[C@H](C)C[C@H](OC)[C@H]2O[C@@](O)(C(=O)C(=O)N3CCCC[C@H]3C(=O)O[C@H](/C(C)=C/[C@@H]3CC[C@H](Cl)[C@H](OC)C3)[C@H](C)[C@@H](O)CC1=O)[C@H](C)C[C@@H]2OC [Pimecrolimus] | 28.5 ± 3 | 45.4 ± 4.6 |
| O=c1cc(N2CCOCC2)oc2c(-c3ccccc3)cccc12 | 59.5 ± 13 | -0.768 ± 100 |
| CN(C)CCOc1ccc(-c2nc(-c3ccncc3)c(-c3ccc4c(c3)CC/C4=N\O)[nH]2)cc1 | 72.3 ± 11 | 35.2 ± 75 |
| COC(=O)c1ccc2c(c1)NC(=O)/C2=C(\Nc1ccc(N(C)C(=O)CN2CCN(C)CC2)cc1)c1ccccc1 | 10.48 ± 0.013 | -144 ± 210 |
